The whole screen tested about 400,000 compounds, of which about 2,100 (0.53%) were called active. About 14% were inconclusive and are not listed. No rule for the calls is given here. The entries come from a sample that favours actives as a whole.

The text below walks through data of ChEMBL document CHEMBL1201862, “PubChem BioAssay data set” (2004).

For this assay, the target named is Ataxin-2 (Homo sapiens) (UniProt Q99700). The assay is described as follows: qHTS for Inhibitors of ATXN expression. The format is functional. On the technique in general: Quantitative high-throughput screening tests each substance at several concentrations.
Ataxin-2 (Homo sapiens), sequence (Q99700 whole entry): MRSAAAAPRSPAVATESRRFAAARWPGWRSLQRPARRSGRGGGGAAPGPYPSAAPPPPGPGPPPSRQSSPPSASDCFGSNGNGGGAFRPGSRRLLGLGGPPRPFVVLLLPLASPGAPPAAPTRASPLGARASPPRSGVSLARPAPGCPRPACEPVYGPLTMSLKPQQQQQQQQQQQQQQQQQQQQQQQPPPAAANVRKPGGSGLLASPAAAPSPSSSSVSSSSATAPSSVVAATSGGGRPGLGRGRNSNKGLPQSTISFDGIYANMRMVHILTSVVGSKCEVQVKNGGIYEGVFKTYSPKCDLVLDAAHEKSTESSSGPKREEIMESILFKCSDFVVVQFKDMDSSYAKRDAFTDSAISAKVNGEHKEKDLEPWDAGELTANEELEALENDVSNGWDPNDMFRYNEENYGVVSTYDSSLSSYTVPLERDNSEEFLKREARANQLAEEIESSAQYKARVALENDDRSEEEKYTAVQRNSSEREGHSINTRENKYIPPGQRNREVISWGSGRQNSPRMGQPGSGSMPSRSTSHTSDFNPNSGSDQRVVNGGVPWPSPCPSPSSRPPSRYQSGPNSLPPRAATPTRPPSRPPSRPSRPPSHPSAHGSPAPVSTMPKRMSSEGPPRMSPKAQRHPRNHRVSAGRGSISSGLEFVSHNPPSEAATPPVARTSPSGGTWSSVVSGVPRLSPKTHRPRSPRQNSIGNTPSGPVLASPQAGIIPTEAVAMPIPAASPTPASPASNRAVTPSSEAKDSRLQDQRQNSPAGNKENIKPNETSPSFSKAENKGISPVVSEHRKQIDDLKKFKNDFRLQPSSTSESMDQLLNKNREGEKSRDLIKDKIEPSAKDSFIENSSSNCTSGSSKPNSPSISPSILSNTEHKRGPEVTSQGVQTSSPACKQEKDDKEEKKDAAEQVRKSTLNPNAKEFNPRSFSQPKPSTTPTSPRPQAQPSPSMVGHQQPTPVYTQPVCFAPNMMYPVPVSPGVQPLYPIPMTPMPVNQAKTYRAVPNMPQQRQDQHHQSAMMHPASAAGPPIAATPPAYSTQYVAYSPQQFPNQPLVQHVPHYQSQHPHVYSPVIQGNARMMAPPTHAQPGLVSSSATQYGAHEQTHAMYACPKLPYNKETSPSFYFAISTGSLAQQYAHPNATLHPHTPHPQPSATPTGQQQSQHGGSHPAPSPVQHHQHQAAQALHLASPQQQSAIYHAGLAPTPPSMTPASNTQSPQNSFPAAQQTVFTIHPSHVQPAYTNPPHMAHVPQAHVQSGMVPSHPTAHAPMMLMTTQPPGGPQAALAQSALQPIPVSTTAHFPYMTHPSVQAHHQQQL
Consider `CC1CC1C(=O)OCC(=O)c1c(N)n(C)c(=O)n(C)c1=O` (stereo unspecified), for which the Potency entry was “inactive”.

Take `COc1ccc(CN2C(=O)/C(=C\NNC(=O)c3cccnc3)c3ccccc3C2=O)cc1`: the Potency result is “inactive”.

With `CCc1ccc(C2=C(C)C(N3CCC(C(=O)Nc4ccc(F)cc4)CC3)=NS2(=O)=O)cc1`, the Potency was 39.8 µM (active).

With `Oc1ccc(N=Nc2ccc3c(c2)OCCO3)c2ncccc12`, the Potency is 15.8 µM (active).

As to `Cc1ccc(C)c(Oc2coc3cc(O)ccc3c2=O)c1`, the Potency entry was “inactive”.

For the molecule `C[C@@H]1CN([C@@H](C)CO)C(=O)c2cccc(NC(=O)C3CCCCC3)c2O[C@@H]1CN(C)Cc1ccc(Cl)c(Cl)c1`, the Potency is 35.5 µM (active).

On to `Cc1cccc(N(CC(O)Cn2c3ccccc3c3ccccc32)S(=O)(=O)c2ccc(F)cc2)c1` (stereo unspecified), for which the Potency is 15.8 µM (active).

As for `Cc1cccn2c(=O)c3cc(C#N)c(=O)n(-c4nnc(SCc5ccc(F)cc5)s4)c3nc12`, the Potency entry was “inactive”.

`Cc1cccc2cc3c(NC(=O)C(C)(C)C)nn(CC(C)C)c3nc12`: the Potency entry is “inactive”.

Consider `COc1cccc(C(=O)Nc2cccc(-c3ccc(N4CCOCC4)nn3)c2)c1OC`, for which the Potency result was “inactive”.

`NS(=O)(=O)c1ccc(NC(=O)COC(=O)COc2cccc(C(F)(F)F)c2)cc1`: the Potency result is “inactive”.

Regarding `CC1CC(C)CN(C(=O)CCc2ccccc2)C1` (stereo unspecified), the Potency entry is “inactive”.

Regarding `CN(C)CCNC(=O)c1cccc(-c2cnc3c(NC=O)cc(-c4ccc(F)cc4)cn23)c1`, the Potency was 35.5 µM (active).

On to `COc1ccc2c(c1)CCC1=C2N=C(S)NC1c1ccc(N(C)C)cc1` (stereo unspecified), for which the Potency result is “inactive”.

Take `COc1ccc(OC)c(/C=C/C(=O)Nc2ccc(C(=O)OCCC(C)C)cc2)c1`: the Potency entry was “inactive”.

As for `CSc1c(CC(=O)NCCCO)n(Cc2ccccc2)c2ccccc12`, the Potency result was “inactive”.

Turning to `Cc1ccc2[nH]c3c(c2c1)CN(C(=O)CN1CCCCC1)CC3`, the Potency result was “inactive”.

In the case of `CCc1cc2c(-c3ccccc3)cc(=O)oc2c2c1OCN(Cc1ccc(F)cc1)C2`, the Potency entry is “inactive”.

For the molecule `N#C/C(=C(/O)COC(=O)c1ccccc1O)c1nc2ccccc2s1`, the Potency result was “inactive”.

For `CCn1c(O)c(N=NC(S)=NCC2CCCO2)c2ccccc21` (stereo unspecified), the Potency was 8.91 µM (active).

In the case of `Cc1nn(C(=O)CCCC(=O)NCc2ccccc2)c2ccccc12`, the Potency entry is “inactive”.

For the molecule `O=C(c1cnn(-c2ccc(Cl)cc2)c1)c1ccccc1O`, the Potency entry was “inactive”.

For `Cc1cc(C(=O)N/N=C/c2cccnc2)c2ccccc2n1`, the Potency entry was “inactive”.

Take `Fc1ccc(-n2c(-c3cccs3)nc3nc4ccccc4nc32)cc1`: the Potency entry was “inactive”.

Consider `Cc1noc(C)c1COC(=O)c1cc(S(=O)(=O)N2CCOCC2)ccc1F`, for which the Potency result is “inactive”.

`Cc1c(NC(=O)COC(=O)/C=C/c2cccc(F)c2)c(=O)n(-c2ccccc2)n1C`: the Potency result is “inactive”.

Consider `C/C(=N\NC(=O)C1COc2ccccc2O1)c1ccc(N2CCOCC2)cc1` (stereo unspecified), for which the Potency entry was “inactive”.

With `Cc1ccc(Cl)cc1-n1c(=O)c2sc3ccccc3c2n(CC(=O)NC2CCCC2)c1=O`, the Potency was 11.2 µM (active).

On to `Nc1cc2c(cc1O)CCCC2`, for which the Potency entry is “inactive”.

As to `O=C(CCl)N(c1ccccc1)C1CCS(=O)(=O)C1` (stereo unspecified), the Potency was 17.8 µM (active).

Regarding `N#C/C(=C\c1cccnc1)c1nc2c(s1)CCCC2`, the Potency entry was “inactive”.

In the case of `Cc1csc(NC(=O)c2cc(O)nc3ccc(S(=O)(=O)N4CCOCC4)cc23)n1`, the Potency result is “inactive”.

As for `C=CCC1=C/C(=C\c2c(N)n3nc(CC(=O)N4CCCC4)sc3nc2=O)C=C(OC)C1=O`, the Potency entry is “inactive”.

As for `CCC(=O)c1cc2c(C)cc(=O)oc2c(C)c1OC(C)=O`, the Potency result is “inactive”.

For `Cc1ccc(C)c(NC(=O)c2ccc3c(=O)n4c(nc3c2)CCC4)c1`, the Potency result is “inactive”.

`CCOc1ccc2nc(O)c(CN(Cc3ccco3)C(CC)c3nnnn3Cc3ccccc3)cc2c1` (stereo unspecified): the Potency was 20 µM (active).

Consider `CCOC(=O)CC(NC(=O)CCc1c(C)nc2c(-c3ccccc3)c(C)nn2c1C)c1ccc(OC(C)C)cc1` (stereo unspecified), for which the Potency was 39.8 µM (active).

`CC1(C)OC(=O)C(/C=N\Nc2c(Cl)cc(Cl)cc2Cl)=C(O)O1`: the Potency entry is “inactive”.

On to `CC(C)(C)c1ccc(SC2=C[C@@]3(O)CC[C@@H](O)[C@@](Sc4ccc(C(C)(C)C)cc4)(C2=O)[C@H]3O)cc1`, for which the Potency was 25.1 µM (active).

In the case of `O=C(CSc1nnnn1C1CCCCC1)N1CCN(C(=O)c2ccco2)CC1`, the Potency entry is “inactive”.

In the case of `CCc1ccc(C(=O)c2cc3ccc(O)cc3oc2=O)cc1`, the Potency result is “inactive”.

On to `COCC(C)n1c(SCc2nc(O)c3ccccc3n2)nc2ccccc2c1=O` (stereo unspecified), for which the Potency result was “inactive”.

As to `C=CCNC(=O)CSc1nc2sc3c(c2c(=O)n1CCCOC)CCC3`, the Potency result was “inactive”.

Turning to `Cc1ccc(NC(=O)CCS(=O)(=O)c2ccccc2)cc1S(=O)(=O)N1CCOCC1`, the Potency result was “inactive”.

Regarding `COc1ccc(-c2c(C)c3ccc(O)c(CN4CCCC4)c3oc2=O)cc1OC`, the Potency entry was “inactive”.

On to `C=CCNC(=O)C1CC(=O)N(c2ccc(OCC(=O)N3CCCC3)cc2)C1` (stereo unspecified), for which the Potency result is “inactive”.

As to `CC(C)(C)c1ccc(/N=C2\SCC(=O)N2Cc2cccs2)cc1`, the Potency entry was “inactive”.

Take `CN(C)c1ccc(N=Nc2ccccc2C(=O)OCC(=O)NC2CCCC2)cc1`: the Potency is 28.2 µM (active).

For `CC(C)OCCCN(C)C1CCN(S(=O)(=O)c2ccc(-c3cc(C(F)(F)F)no3)s2)CC1`, the Potency entry was “inactive”.

`COc1cccc2sc3cc(NCc4ccc(C)o4)ccc3c(=O)c12`: the Potency result was “inactive”.

Take `COc1ccc(S(=O)(=O)N(C)C)cc1NC(=O)CCNC(=O)c1ccco1`: the Potency result is “inactive”.

Turning to `COc1ccc2c(c1)/C(=C\c1cccc(/C=C3/C(=O)Nc4ccc(OC)cc43)n1)C(=O)N2`, the Potency was 0.891 µM (active).

As to `COC(=O)c1cc2c(=O)c3ccccc3oc2nc1/C=C/N(C)C`, the Potency result was “inactive”.

`O=c1c2sccc2nc(SCc2cc(=O)n3cc(Br)ccc3n2)n1Cc1ccccn1`: the Potency entry was “inactive”.

As for `O=C(O)CCC(=O)N1CCN(c2nc(-c3ccccc3)c3ccccc3n2)CC1`, the Potency entry is “inactive”.

Turning to `CNS(=O)(=O)c1ccc2c3c(cccc13)C(=O)N2`, the Potency result was “inactive”.

For `NCC12CC3CC(C1)CC(c1ccc(Br)cc1)(C3)C2`, the Potency is 25.1 µM (active).

On to `Cc1ccccc1C(=O)OC(C)CN1CCN(C)CC1` (stereo unspecified), for which the Potency result is “inactive”.

In the case of `C[C@H]1CN([C@@H](C)CO)C(=O)Cc2cc(NC(=O)CCC(F)(F)F)ccc2O[C@H]1CN(C)Cc1ccc(C(F)(F)F)cc1`, the Potency was 39.8 µM (active).

With `C=C1CC(COc2ccc3c(C)c(Cl)c(=O)oc3c2)(c2ccccc2)OC1=O` (stereo unspecified), the Potency was 9.47 µM (active).

Consider `Cc1nn(Cc2ccccc2Cl)c(Cl)c1/C=C/C(=O)OCC(=O)NC1CCS(=O)(=O)C1` (stereo unspecified), for which the Potency entry was “inactive”.

Turning to `O=C(CCC1CCCCC1)Nc1nncs1`, the Potency entry is “inactive”.

Regarding `CC12CCC(C1)C(C)(C)C2NS(=O)(=O)c1ccc(F)cc1` (stereo unspecified), the Potency result is “inactive”.

For the molecule `CC(=O)Nc1ccc(NC(=O)CSc2ccc3nnc(CCNC(=O)c4ccccc4)n3n2)cc1`, the Potency entry is “inactive”.

With `Oc1ccc(-c2nccc(-c3ccc(Cl)cc3)n2)cc1`, the Potency entry is “inactive”.

Take `CCn1nc(C(=O)NNC(=O)c2cc(Cl)ccc2OC)c2ccccc2c1=O`: the Potency was 39.8 µM (active).

`COc1ccc(OC)c(C=Cc2ccc([N+](=O)[O-])cc2)c1`: the Potency entry was “inactive”.

For the molecule `Cc1ccc(C2N(C)C(=O)c3ccccc3N2C)cc1` (stereo unspecified), the Potency result was “inactive”.

On to `COc1cccc2c1c(NC(=O)c1cc(C)on1)nn2C`, for which the Potency entry is “inactive”.

With `CCCCn1c(N)c(N(CCC(C)C)C(=O)c2ccc(-c3ccc([N+](=O)[O-])cc3)o2)c(=O)[nH]c1=O`, the Potency was 20 µM (active).

As for `C/C(=N\NC(=O)c1ccc(C(=O)N/N=C(\C)c2ccco2)o1)c1ccco1`, the Potency result is “inactive”.

As to `COC(=O)C1=CN(Cc2ccc(OC)c(OC)c2)C=C(C(=O)OC)C1c1cccc(OC)c1OC`, the Potency entry was “inactive”.

On to `O=S(=O)(c1ccc(F)cc1)N(CC(O)Cn1c2ccccc2c2ccccc21)c1ccccc1` (stereo unspecified), for which the Potency is 22.4 µM (active).

For the molecule `COc1ccc(S(=O)(=O)N(C)C[C@@H]2OCCCC[C@@H](C)Oc3ccc(NC(=O)NC(C)C)cc3C(=O)N([C@H](C)CO)C[C@@H]2C)cc1`, the Potency result was “inactive”.

For the molecule `CCCCC[C@H](C)N1C[C@H](COCc2ccccc2)Oc2cc(N3CCC[C@H]3CO)ccc2S1(=O)=O`, the Potency was 28.2 µM (active).

As for `COc1ccc2c(c1)c(=O)oc1cc(O)ccc12`, the Potency result is “inactive”.

`O=C(NCc1ccc2c(c1)OCO2)c1ccc(Cl)s1`: the Potency result was “inactive”.

With `CCOc1cc(/C=C2\C(=N)N3N=C(CC(=O)N4CCCCC4)SC3=NC2=O)ccc1O`, the Potency result is “inactive”.

`CCOc1cc(/C=C/C(=O)Nc2ccc(C(=O)NCCN(CC)CC)cc2)ccc1OCC(C)C`: the Potency was 22.4 µM (active).

On to `CCCOc1ccc(C2c3c(-c4ccccc4O)n[nH]c3C(=O)N2CCCOCC)cc1OCC` (stereo unspecified), for which the Potency was 22.4 µM (active).

Consider `COC(=O)Cn1nnnc1-c1nc2cc(C)c(C)cc2nc1O`, for which the Potency entry is “inactive”.

On to `CCOC(=O)c1ccc(NC(=O)CC2Nc3ccccc3NC2=O)cc1` (stereo unspecified), for which the Potency entry is “inactive”.

With `COc1ccc(C(=O)OCC(=O)c2c[nH]c3ccccc23)c(OC)c1`, the Potency result was “inactive”.

Take `N#CC1=C(N)Oc2c(oc(CO)cc2=O)C1c1ccccc1[N+](=O)[O-]` (stereo unspecified): the Potency entry is “inactive”.

With `O=C(O)c1cc(-c2ccc(/C=C3\NC(=O)N(c4ccc(Cl)cc4)C3=O)o2)ccc1Cl`, the Potency entry is “inactive”.

Regarding `CC(C)C[C@@H](COCc1cccc(Cl)c1)N1CCN(C(=O)c2ccc(C(F)(F)F)cc2)CCC1=O`, the Potency was 22.4 µM (active).

On to `CN(CC(=O)Nc1cccc(C(F)(F)F)c1)S(=O)(=O)c1ccc2[nH]c3c(c2c1)CCCC3`, for which the Potency is 35.5 µM (active).

Turning to `Cc1ccc(/C=C/C(=O)c2ccc(N3CCOCC3)cc2)s1`, the Potency result is “inactive”.

For the molecule `CCOC(=O)c1c(CC(C)C)csc1NC=C1C(=O)CCCC1=O`, the Potency is 39.8 µM (active).

Regarding `CC(=O)c1ccc(F)c(-c2cc(C)cc3c2OC(CNC(=O)c2csc(C)n2)C3)c1` (stereo unspecified), the Potency entry was “inactive”.

On to `Cc1[nH]c2ccccc2c1C(O)CN1CCC2(CC1)OCCO2` (stereo unspecified), for which the Potency entry is “inactive”.

On to `CC1CN(C(=O)c2cc3c(=O)n4ccccc4nc3n2C)CC(C)O1` (stereo unspecified), for which the Potency result was “inactive”.

On to `c1ccc(-c2cn3nc4c(nc3n2)CCCC4)cc1`, for which the Potency result was “inactive”.

In the case of `CCS(=O)(=O)N1Cc2ccccc2CC1C(=O)N(C)CC(=O)Nc1ccc(OC)cc1` (stereo unspecified), the Potency result was “inactive”.

For `Cc1c(C)c2cc3c(c(C)c2oc1=O)OCN(CCc1ccc(F)cc1)C3`, the Potency entry is “inactive”.

Take `CC[C@]1(c2ccccc2OC)ON(c2ccccc2C(F)(F)F)C1=O`: the Potency is 35.5 µM (active).

As to `O=C1NCCNC1(c1c[nH]c2ccccc12)C(F)(F)F` (stereo unspecified), the Potency entry is “inactive”.

Take `COc1ccccc1N1CCN(C(=O)C2CCN(S(=O)(=O)c3ccccc3F)CC2)CC1`: the Potency result is “inactive”.

With `CCN(CC)CCN1C(=O)/C(=C\c2ccc(Cl)c([N+](=O)[O-])c2)S/C1=N\c1ccc(OC)cc1`, the Potency is 28.2 µM (active).

For `O=C(O)/C=C\C(=O)Nc1ccc(OC(F)F)cc1`, the Potency entry is “inactive”.

For `C#Cc1ccc(CN2CCC(Oc3cc(C(=O)NC4CC4)ccc3OC)CC2)cc1`, the Potency entry was “inactive”.
